# From PubChem BioAssay
# GLD-1 TGE inh: GLD-1/TGE RNA complex disruptors, primary screen, biochemical, fluorescence polarization. purified GLD-1 + fluorescein TGE RNA. inhibition, % at 5.96 µM. 0.44% of 320,000 active. AID 2280, 2010;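 active = percent inhibition above a per-plate cutoff, the plate mean of test compounds plus 3 SD, cut at about 30% in these data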;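 also: 0% = DMSO wells with GLD-1 and probe and 100% = wells lacking GLD-1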
# BCLXL inh: inhibitors of human Bcl-xL, primary screen, biochemical, fluorescence polarization, HTS; Bcl-2-like protein 1 (Homo sapiens), Q07817; GST-Bcl-xL / FITC-Bim BH3 peptide fluorescence polarization; inhibition, % at 10.9 µM; 0.7% of 320,000 active; AID 2129, 2009;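 active = inhibition above the mean of all tested compounds plus 3 SD, cutoff set per campaign, cut at about 30% in these data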;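 also: 0% = DMSO wells and 100% = unlabeled Bim-BH3 peptide competitor; inhibitors lower millipolarization by displacing the labeled peptide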
# EBV gp42 block: Epstein-Barr virus gp42 inhibitors, primary screen, biochemical, uHTS, fluorescence polarization | Glycoprotein 42 (Epstein-Barr virus (strain AG876)), Q1HVG2 | Fluorescence polarization binding assay, mP read-out | inhibition, % (tested at 21.74 µM) | 0.42% of 220,000 active | AID 1085, 2008; in the data active = inhibition above about 50%
# MEX-5 binding: MEX-5 zinc finger RNA-binding disruptors – biochemical, C. elegans, fluorescence polarization, MLPCN library, primary screen; 0.38% of 300,000 active; MEX-5/FITC-TCR2 RNA binding; active compounds read low; activity score (negative = inhibition of binding), % at 10 µM; Zinc finger protein mex-5 (Caenorhabditis elegans), Q9XUB2;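 active = inhibition past about -25% in most replicates, and total fluorescence under double the plate's negative control median, limit read from the data; inconclusive = replicates evenly split on the limit, or fluorescence at least double controls; inactive = too little inhibition in most replicates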;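 also: 0% = DMSO and -100% = 5 µM competing unlabeled TCR2 RNA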
# Target sequence (Q9XUB2 whole entry, looked up): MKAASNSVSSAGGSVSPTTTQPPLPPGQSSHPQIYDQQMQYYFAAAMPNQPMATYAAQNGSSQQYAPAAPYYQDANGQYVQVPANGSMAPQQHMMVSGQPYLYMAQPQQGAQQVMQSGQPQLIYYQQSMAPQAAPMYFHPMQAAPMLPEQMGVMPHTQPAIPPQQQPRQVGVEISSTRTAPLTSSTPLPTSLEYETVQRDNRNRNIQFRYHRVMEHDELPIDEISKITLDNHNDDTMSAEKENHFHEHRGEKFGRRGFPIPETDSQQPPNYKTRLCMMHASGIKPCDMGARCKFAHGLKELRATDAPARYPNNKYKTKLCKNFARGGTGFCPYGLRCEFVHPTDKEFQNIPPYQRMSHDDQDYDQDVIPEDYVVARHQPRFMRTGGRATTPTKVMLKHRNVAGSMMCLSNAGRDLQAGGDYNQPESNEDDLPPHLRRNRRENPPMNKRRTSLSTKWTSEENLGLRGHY
# E coli Lon inh: inhibitors of E. coli Lon protease, primary screen, biochemical, fluorescence polarization | P0A9M0 | purified E. coli Lon protease | inhibition, % at 7.94 µM | 0.42% of 360,000 active | AID 602123, 2011; in the data active = inhibition above about 13%, passing the limit was not always enough;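 also: 0% = enzyme with probe and DMSO and 100% = no enzyme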
# E coli Lon conf: E. coli Lon protease inhibitor retest, confirmation, biochemical, fluorescence polarization; shares compounds with E coli Lon inh; purified E. coli Lon; inhibition, % at 7.94 µM; 31% of 1,400 active; AID 602230, 2012; in the data active = inhibition above about 16%;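 also: 0% = enzyme with probe and DMSO and 100% = no enzyme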
# * = called active by the depositor; i = inactive; u = inconclusive; x = not tested or not shown; + = active, no number. This is a sample that favours compounds with a hit; in the whole collection about 1.3% have one here.
SMILES,GLD-1 TGE inh,BCLXL inh,EBV gp42 block,MEX-5 binding,E coli Lon inh,E coli Lon conf
COc1ccc(N2CCN(CC(=O)N3c4ccccc4CC3C)CC2)cc1 (stereo unspecified),3,3,x,-2,18*,-4
N#Cc1c(NCCCO)nc(-c2ccccc2)c2c1CCCC2,3,3,-10,0,14*,-3
CCOC(=O)N1CCN(CC(=O)c2ccc(O)cc2O)CC1,41*,6,x,u,25*,29*
O=C(CCC(=O)N(CC(=O)NC1CCCC1)Cc1cccs1)Nc1nccs1,1,3,-13,0,2,x
OCCN1CCN(c2ncnc3c2ncn3[C@H]2CN(Cc3cccs3)C[C@@H](CO)O2)CC1,x,x,x,x,-8,x
CC(=O)C1C(c2cccc(F)c2)c2c(n[nH]c2C)CC1(C)O (stereo unspecified),1,0,-5,2,-9,x
Cc1ccc(NC(=O)ON=C2CCCC2)cc1,0,0,4,-2,4,x
COc1ccc(C2C=C(c3ccc(Br)cc3)Nc3nc(N4C(=O)CCC4=O)nn32)cc1 (stereo unspecified),102*,123*,68*,-28*,25*,-9
O=C(CC1C=CCC1)Nc1ccccc1 (stereo unspecified),x,x,x,x,50*,-1
CCOC(=O)CSc1nc2cc(C)ccc2cc1C#N,3,14,-18,2,27*,9
Cc1sc(NC(=O)CSc2n[nH]c(N)n2)c(C#N)c1C,x,x,x,x,-13,x
O=C1C(c2ccc(F)cc2)N(Cc2ccc3c(c2)OCO3)C(=O)CN1C1CCCCC1 (stereo unspecified),5,4,-14,0,16,x
Cc1ccc2c(c1)=C(c1sc(N(C)c3ccc(O)cc3)nc1O)C(=O)N=2,-7,8,x,1,-16,x
CC(C)n1c2ccccc2c2cc([N+](=O)[O-])ccc21,1,4,-8,1,56*,-10
Cc1ccc(NC(=O)CC2SC3=NCCCN3C2=O)c(C)c1 (stereo unspecified),82*,110*,5,-9,64*,17*
CC1(C)CC(=O)C2=C(C1)Nc1cc3c(cc1C2c1ccc2c(c1)OCO2)OCO3 (stereo unspecified),5,4,-1,3,-7,x
Cc1cc(C(=O)CSc2nn3c(=O)c(C(C)(C)C)nnc3s2)c(C)n1C,-5,2,4,0,9,x
CCOc1ccc(N2C(=O)CC(N)C2=O)cc1 (stereo unspecified),2,-1,-7,0,18*,-1
COc1cc(COCC(O)CN2CCN(CCN3C(=O)c4cccc5cccc(c45)C3=O)CC2)cc(OC)c1OC (stereo unspecified),3,7,6,-16,18*,17*
COc1ccccc1CC1S/C(=N/N=C/c2ccco2)NC1=O (stereo unspecified),5,-11,-16,-5,-2,x
O=C(Cc1c(F)cccc1Cl)Nc1ccccc1-c1ccccc1,2,5,x,0,20*,-26
Nc1nn2c(-c3ccccc3)cc(=O)[nH]c2c1N=Nc1ccc(O)cc1,-6,25,47,-3,-17,x
Cc1cc(C(C)C)n2c(nc3ccccc32)c1C#N,-3,4,-2,1,x,x
O=C(Nc1ccccc1)c1ccc2nc(-c3ccco3)c(-c3ccco3)nc2c1,12,27,-4,-1,-11,x
O=C(NCc1cccs1)C1CCN(S(=O)(=O)c2ccccc2F)CC1,1,7,-21,-1,-7,x
SMILES,GLD-1 TGE inh,BCLXL inh,EBV gp42 block,MEX-5 binding,E coli Lon inh,E coli Lon conf
O=C(CCC1CCCC1)N1CCN(S(=O)(=O)c2ccc(Br)cc2)CC1,5,2,x,x,19*,-2
CCCSc1nc(C)cc(C)c1C(N)=O,6,9,-18,-1,-13,x
CC(C)C1NC2(C(=O)c3ccccc3C2=O)C2C(=O)N(c3ccc(F)cc3)C(=O)C12 (stereo unspecified),120*,80*,-8,1,50*,-2
CC(Sc1ccccc1)C(=O)N/N=C/c1ccccc1 (stereo unspecified),3,2,x,1,1,x
Cn1cc([N+](=O)[O-])c(C(=O)Nc2ccn(C34CC5CC(CC(C5)C3)C4)n2)n1,3,-7,7,0,31*,-11
COc1cc2oc(=O)cc(CN3CCN(C(C)=O)CC3)c2cc1Cl,x,x,x,x,31*,24*
CCCCCCn1c(=O)[nH]c2nc3cc(N)c(C)cc3nc2c1=O,x,x,148*,x,116*,49*
O=S(=O)([N-]c1nc2ccccc2nc1-[n+]1ccc(-c2ccncc2)cc1)c1ccccc1,153*,188*,56*,-5,47*,131*
O=C(Nc1ccc(S(=O)(=O)Nc2ncccn2)cc1)c1ccc(Br)s1,5,5,-15,0,28*,34*
NC(=O)c1ncn([C@@H]2O[C@H](CNC(=O)[C@H](N)CSCc3ccccc3)[C@@H](O)[C@H]2O)n1,x,x,x,x,24*,0
S=C(Nc1ccc2nsnc2c1)N1CCCCC1,27,9,3,x,17,x
COc1ccc(NC(=O)COc2ccccc2C)cc1S(=O)(=O)N1CCCCC1,2,2,x,-3,-17,x
CC(=O)/C(C[N+]1(C)CCCCC1)=N\O,3,-5,-21,2,23*,-2
O=C(NC1CC1)C1=C[C@H](c2c[nH]c3ccccc23)C[C@H](OCCCCO)O1,-2,4,-10,2,-5,x
O=C(CSc1nc2ccccc2s1)NCc1cc([N+](=O)[O-])ccc1O,6,13,x,3,3,x
COc1ccccc1-c1ccc2c(c1)C(C)(Cc1ccc(Cl)cc1)C(=O)N2 (stereo unspecified),x,x,x,x,0,x
Cc1cc2c(cc1C)NC(c1c(C)n(C)n(-c3ccccc3)c1=O)C1=C(CC(C)(C)CC1=O)N2 (stereo unspecified),85*,120*,85*,-9,20*,4
O=C(c1ccc(O)cc1)c1ccc(O)cc1O,3,6,13,-7,1,x
O=C(CSCc1nc2c(nnn2Cc2ccc(F)cc2)c(=O)[nH]1)Nc1cccc(C(F)(F)F)c1,10,16,12,x,16*,-7
CN1CCS/C1=C\C=C1/SC(=S)N(CC(=O)O)C1=O,x,x,-294,u,i,x
FC(F)(F)c1nc2nc(Cl)c(Cl)nc2n1CCCN1CCOCC1,x,x,x,x,31*,9
CC(=O)Nc1cccc(-c2ccnc3c2CC(C)(C(=O)NCC2CC2)O3)c1 (stereo unspecified),x,x,x,x,47*,-5
CCCCNc1nc2ccccc2n1CC(=O)Nc1c(C)cccc1CC,5,-3,-6,-1,25*,-9
